# According to PubChem BioAssay AID1210 (NMMLSC, 2008):
# The source made the active and inactive calls.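 Rule for the calls: active = blocks over 70% of labeled estradiol binding at 10 µM, or over a set limit at 100 nM; inactive = the rest.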
# Target: Estrogen receptor beta (Homo sapiens) (UniProt Q92731)
# Assay: ERbeta ligand binders by competition, primary screen, cell-based, Cos7 ERbeta-GFP, flow cytometry (AID 1210);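 note: 0% = DMSO vehicle wells and 100% = complete loss of labeled estradiol signal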
# Details: fluorescent estrogen binding, stronger effect = higher value
# [1] = ligand binding inhibition, at 0.1 µM
# Estrogen receptor beta (Homo sapiens), sequence (Q92731 whole entry, looked up): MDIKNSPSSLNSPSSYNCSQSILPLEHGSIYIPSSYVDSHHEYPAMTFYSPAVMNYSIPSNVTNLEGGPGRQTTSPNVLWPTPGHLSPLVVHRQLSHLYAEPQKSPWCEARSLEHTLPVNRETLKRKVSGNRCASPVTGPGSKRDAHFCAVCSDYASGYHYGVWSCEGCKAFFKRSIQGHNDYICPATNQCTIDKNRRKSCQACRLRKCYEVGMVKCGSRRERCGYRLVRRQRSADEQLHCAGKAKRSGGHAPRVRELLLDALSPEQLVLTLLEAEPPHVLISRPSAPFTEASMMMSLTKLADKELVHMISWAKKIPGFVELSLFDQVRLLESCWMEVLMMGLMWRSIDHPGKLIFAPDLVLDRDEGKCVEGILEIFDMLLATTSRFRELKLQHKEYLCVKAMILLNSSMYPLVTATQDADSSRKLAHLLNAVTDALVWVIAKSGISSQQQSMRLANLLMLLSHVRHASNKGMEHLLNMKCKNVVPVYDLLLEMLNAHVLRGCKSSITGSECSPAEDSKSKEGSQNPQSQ
Compound,inhibition (at 10 µM),inhibition [1]
C/C(N)=C(/C#N)C(=O)CSc1nnc(Cc2ccccc2F)n1N,22% (inactive),7%
O=c1c2c([nH]c3ccccc13)C(=C1CCCC1)CC2,42% (inactive),11%
C=CCn1c(=O)c(C#N)cc2c(=O)n3ccccc3nc21,39% (inactive),22%
Oc1ccc(N=Cc2ccc(O)c(O)c2)cc1,34% (inactive),20%
CC(=O)c1ccc2c(c1)C1C=CCC1C(c1ccc(S(=O)(=O)N3CCOCC3)cc1)N2 (stereo not given),78% (active),17%
Cc1nn2cc(-c3ccc(N)cc3)nc2s1,23% (inactive),15%
Cc1ccc(-n2nnnc2SCC(=O)Nc2ccc3c(c2)COC3=O)cc1C,15% (inactive),2%
Cn1c(SCC(=O)Nc2sccc2C#N)nnc1-c1ccccc1,12% (inactive),13%
Cc1cc(=O)[nH]c(SCC(=O)NCc2ccco2)n1,59% (inactive),3%
COc1ccc(NC(=O)CSc2nc3ccccc3c3nc4ccccc4n23)cc1,38% (inactive),44%
Oc1c(Cl)cc(Cl)cc1Sc1cc(Cl)cc(Cl)c1O,33% (inactive),22%
Cc1cc(C)c(S(=O)(=O)/N=C2\C=CC(=O)C(Cl)=C2)c(C)c1,0% (inactive),16%
Cc1nnc(SCC(=O)NC(=O)NCc2ccco2)n1Cc1ccccc1,71% (active),53%
CSc1ccc(S(=O)(=O)Nc2cccc(F)c2)cc1,21% (active),75%
COc1ccc(C2Nc3ccccc3C(=O)N2Cc2ccccc2)cc1Cn1nnc2ccccc21 (stereo not given),38% (inactive),45%
